Reference: PubChem BioAssay AID2494 (National Center for Advancing Translational Sciences (NCATS), 2010)
Active and inactive are the calls of the source.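 Rule for the calls: active = compounds that inhibit caspase-1 with a complete, partial or top-dose-only concentration response; inactive = the rest.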

These compounds were tested against Caspase-1 (Homo sapiens) (UniProt P29466) (assay: Confirmation Assay for Allosteric/Competitive Inhibitors of Caspase-1). Conditions: Caspase-1 enzyme, fluorogenic peptide substrate, kinetic rate.
Text: NIH Molecular Libraries Screening Centers Network [MLSCN] NIH Chemical Genomics Center [NCGC] MLSCN Grant: 1 X01 MH078950-01 PI Name: Dr. James Wells, Dr. Enrique Perez-Paya, Dr.Janice Williams, Dr. Dennis Wolan, a person NCGC Assay Overview: The caspases (Cysteine Aspartyl Protease) comprise a related family of 14 dimeric proteases that are critical mediators of apoptosis (programmed cell death) and inflammation. The caspases represent an important class of drug targets for stroke, ischemia, cancer and inflammatory diseases. […] One goal of this project was to identify compounds that act as allosteric inhibitors via stabilizing the procaspase form of the enzyme. Previous work in Well's laboratory has shown that such allosteric inhibitors can be identified and these act by binding at the dimer interface of enzyme (Hardy, Lam et al., 2004). The biochemical assay was configured using purified caspase 1 at a high enzyme concentration to promote formation of the homodimers and thus facilitate the identification of allosteric inhibitors. The overall goal was to identify reversible inhibitors with better drug-like properties than the currently available set of aspartyl-containing peptidomimetics that covalently bind the active site. Caspase 1 was assayed using the profluorescent substrate […]. After initiation of the assay with substrate the plates were rapidly read using an automated robotic system (Kalypsys, Inc.) to maintain consistent timing. A kinetic mode of detection was used where the initial rate was collected (estimated final product formation was ~10%). Compounds were screened as a concentration-titration series that ranged from 57 uM to 0.7 nM. Below is the protocol used for caspase 1.
Caspase-1 was dispensed ([…]) into a 1536-well black solid-bottom microplate (Greiner Bio-One, Monroe, USA) using a Bio-RAPTR (Beckman Coulter, Fullerton, USA) nanoliter dispenser for automated addition of reagents, to give a final enzyme concentration of 2 nM. Assay buffer was 50 mM HEPES, pH7.4, containing 1M sodium citrate, 100 mM NaCl, 0.1 mM EDTA, 10 mM DTT, 0.01% CHAPS, 1% DMSO, and 0.1 mg/mL bovine serum albumin (BSA). Aliquots of test compound (23 nL) from a DMSO stock solution were transferred to the enzyme-containing wells using a pintool transfer station (Kalypsys Inc., San Diego, USA), and the plates were incubated for 15 min at room temperature. Each compound was added as a 12-point titration in duplicate. Substrate was dispensed ([…]) to give a final caged fluorescent peptide substrate (Ac-LEHD-AMC) concentration of […], and the initial reaction rate was monitored over 20 min at room temperature. Free AMC was measured by fluorescence detection (lex=340 nm, lem=450) with a ViewLux charge-coupled device-based imager (PerkinElmer, Waltham, USA). Percent inhibition was calculated from the median values of the uninhibited and the uncatalyzed controls, and IC50 values were determined by fitting the concentration-response data with a four-parameter Hill equation as previously described (http://www.ncgc.nih.gov/pub/openhts/curvefit/).
For `CC(=O)N[C@@H](Cc1ccc(O)cc1)C(=O)N[C@H](C(=O)N[C@@H](C)C(=O)N[C@H](C#N)CC(=O)O)C(C)C`, the Potency was 2.51 nM (active).
In the case of `CC(=O)N[C@H](C(=O)N[C@@H](C)C(=O)N[C@H](C#N)CC(=O)O)C(C)C`, the outcome is reported as “inactive”.
For `CC(C)(C)[C@H](NC(=O)c1ccc(N)c(Cl)c1)C(=O)N1CCC[C@H]1C(=O)N[C@H](C#N)Cc1nn[nH]n1`, the Potency was 20.4 nM (active).
For `CC(C)(C)[C@H](NC(=O)c1cc(Cl)cc(Cl)c1)C(=O)N1CCC[C@H]1C(=O)N[C@H](C#N)CC(=O)O`, the Potency was 0.436 nM (active).
`Cc1ccccc1C(=O)N[C@H](C(=O)N1CCC[C@H]1C(=O)N[C@H](C#N)CC(=O)O)C(C)(C)C` was tested, and the Potency was 2.78 nM (active).
`CC(C)(C)[C@H](NC(=O)c1ccc(N)c(Cl)c1)C(=O)N1CCC[C@H]1C(=O)N[C@H](C#N)CC(=O)O` was tested, and the Potency was 0.316 nM (active).
With `CONC(=O)C[C@@H](C#N)NC(=O)[C@@H]1CCCN1C(=O)[C@@H](NC(=O)c1ccc(N)c(Cl)c1)C(C)(C)C` the Potency was 145 nM (active).
With `COc1ccc(C(=O)N[C@H](C(=O)N2CCC[C@H]2C(=O)N[C@H](C#N)CC(=O)O)C(C)(C)C)cc1Cl` the Potency was 0.439 nM (active).
`CC(C)(C)[C@H](NC(=O)c1ccc(C(F)(F)F)cc1)C(=O)N1CCC[C@H]1C(=O)N[C@H](C#N)CC(=O)O` was tested, and the Potency was 8.33 nM (active).
In the case of `CCOC(=O)C[C@@H](C#N)NC(=O)[C@@H]1CCCN1C(=O)[C@@H](NC(=O)c1ccc(N)c(Cl)c1)C(C)(C)C`, the Potency is reported as 145 nM (active).
